In ChEMBL document CHEMBL1961873, “Compounds: GSK PKIS; Assays: Nanosyn kinase panel” (2012) one finds inhibition data, which are given here for one compound.

Experiment [1] deals with Sphingosine kinase 1 (Homo sapiens) (UniProt Q9NYA1). Conditions: at 1 µM.
Experiment [2] addresses T1, Sphingosine kinase 2 (Homo sapiens) (UniProt Q9NRA0).
T1 sequence (whole entry): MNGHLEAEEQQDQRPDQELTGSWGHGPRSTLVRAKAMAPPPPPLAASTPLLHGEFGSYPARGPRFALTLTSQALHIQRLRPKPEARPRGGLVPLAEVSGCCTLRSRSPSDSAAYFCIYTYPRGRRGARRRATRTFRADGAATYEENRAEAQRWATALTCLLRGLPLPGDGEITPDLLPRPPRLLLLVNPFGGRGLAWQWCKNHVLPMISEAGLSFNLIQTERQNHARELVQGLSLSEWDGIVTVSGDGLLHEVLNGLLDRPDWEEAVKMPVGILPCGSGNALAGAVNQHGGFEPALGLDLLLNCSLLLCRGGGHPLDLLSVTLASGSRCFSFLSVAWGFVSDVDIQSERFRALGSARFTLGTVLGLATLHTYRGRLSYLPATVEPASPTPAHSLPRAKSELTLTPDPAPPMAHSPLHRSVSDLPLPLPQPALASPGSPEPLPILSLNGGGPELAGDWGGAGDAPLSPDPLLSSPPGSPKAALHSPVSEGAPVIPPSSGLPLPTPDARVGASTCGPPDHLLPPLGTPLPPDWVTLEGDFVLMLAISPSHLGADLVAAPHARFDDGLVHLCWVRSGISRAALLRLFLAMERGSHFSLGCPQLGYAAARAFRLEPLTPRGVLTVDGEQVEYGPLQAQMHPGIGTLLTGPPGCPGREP
Conditions: at 0.1 µM.

The target of experiment [3] is T1, Sphingosine kinase 2 (Homo sapiens). Conditions: at 1 µM.
For experiment [4], the target named is Casein kinase II subunit alpha (Homo sapiens) (UniProt P68400). Particulars: at 0.1 µM.
Experiment [5] has the same target. Conditions: at 1 µM.
For experiment [6], the target named is T2, Inhibitor of nuclear factor kappa-B kinase subunit alpha (Homo sapiens) (UniProt O15111).
T2 sequence (whole entry): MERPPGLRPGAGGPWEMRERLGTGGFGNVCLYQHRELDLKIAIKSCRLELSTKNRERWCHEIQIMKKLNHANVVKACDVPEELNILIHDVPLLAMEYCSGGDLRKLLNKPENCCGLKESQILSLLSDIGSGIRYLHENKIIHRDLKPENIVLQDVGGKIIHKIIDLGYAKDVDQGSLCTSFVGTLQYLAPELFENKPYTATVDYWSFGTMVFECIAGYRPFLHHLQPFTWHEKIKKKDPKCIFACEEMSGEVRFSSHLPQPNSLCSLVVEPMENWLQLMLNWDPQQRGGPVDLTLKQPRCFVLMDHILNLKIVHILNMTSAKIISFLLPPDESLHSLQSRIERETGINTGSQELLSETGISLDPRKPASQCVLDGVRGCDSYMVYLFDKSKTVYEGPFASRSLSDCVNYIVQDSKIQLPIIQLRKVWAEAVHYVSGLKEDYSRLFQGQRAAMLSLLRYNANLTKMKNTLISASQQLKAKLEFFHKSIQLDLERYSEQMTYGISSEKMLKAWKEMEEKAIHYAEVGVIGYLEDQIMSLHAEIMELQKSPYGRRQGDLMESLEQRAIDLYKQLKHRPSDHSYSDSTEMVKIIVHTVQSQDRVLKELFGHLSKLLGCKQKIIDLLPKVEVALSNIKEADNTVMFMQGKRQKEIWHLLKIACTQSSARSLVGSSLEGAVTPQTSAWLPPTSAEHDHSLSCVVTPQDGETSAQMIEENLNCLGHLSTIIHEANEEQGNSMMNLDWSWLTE
Particulars: at 0.1 µM.

In experiment [7] the target is T2, Inhibitor of nuclear factor kappa-B kinase subunit alpha (Homo sapiens). Particulars: at 1 µM.
Experiment [8] concerns the target T3, Inhibitor of nuclear factor kappa-B kinase subunit beta (Homo sapiens) (UniProt O14920).
T3 sequence (whole entry): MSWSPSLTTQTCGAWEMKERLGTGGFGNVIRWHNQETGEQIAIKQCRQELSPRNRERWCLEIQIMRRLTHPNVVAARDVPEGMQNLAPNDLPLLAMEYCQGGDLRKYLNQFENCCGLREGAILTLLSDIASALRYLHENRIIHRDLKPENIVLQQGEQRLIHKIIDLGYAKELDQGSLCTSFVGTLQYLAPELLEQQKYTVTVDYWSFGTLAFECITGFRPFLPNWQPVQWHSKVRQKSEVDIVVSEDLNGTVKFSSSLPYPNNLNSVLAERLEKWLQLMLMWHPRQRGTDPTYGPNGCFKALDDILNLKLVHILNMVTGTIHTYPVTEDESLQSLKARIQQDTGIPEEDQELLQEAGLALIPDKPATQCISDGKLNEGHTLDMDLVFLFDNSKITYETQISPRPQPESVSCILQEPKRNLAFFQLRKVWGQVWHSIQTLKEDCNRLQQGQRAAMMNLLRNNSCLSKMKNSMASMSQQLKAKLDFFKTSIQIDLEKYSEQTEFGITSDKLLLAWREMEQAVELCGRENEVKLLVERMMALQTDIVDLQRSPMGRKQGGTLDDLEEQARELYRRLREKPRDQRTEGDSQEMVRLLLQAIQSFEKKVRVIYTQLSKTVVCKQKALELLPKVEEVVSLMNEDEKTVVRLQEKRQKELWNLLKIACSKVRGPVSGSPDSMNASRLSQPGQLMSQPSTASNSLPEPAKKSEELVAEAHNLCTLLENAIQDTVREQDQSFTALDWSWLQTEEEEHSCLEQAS
Particulars: at 0.1 µM.

Experiment [9] addresses T3, Inhibitor of nuclear factor kappa-B kinase subunit beta (Homo sapiens). Conditions: at 1 µM.
The target of experiment [10] is T4, Inhibitor of nuclear factor kappa-B kinase subunit epsilon (Homo sapiens) (UniProt Q14164).
T4 sequence (whole entry): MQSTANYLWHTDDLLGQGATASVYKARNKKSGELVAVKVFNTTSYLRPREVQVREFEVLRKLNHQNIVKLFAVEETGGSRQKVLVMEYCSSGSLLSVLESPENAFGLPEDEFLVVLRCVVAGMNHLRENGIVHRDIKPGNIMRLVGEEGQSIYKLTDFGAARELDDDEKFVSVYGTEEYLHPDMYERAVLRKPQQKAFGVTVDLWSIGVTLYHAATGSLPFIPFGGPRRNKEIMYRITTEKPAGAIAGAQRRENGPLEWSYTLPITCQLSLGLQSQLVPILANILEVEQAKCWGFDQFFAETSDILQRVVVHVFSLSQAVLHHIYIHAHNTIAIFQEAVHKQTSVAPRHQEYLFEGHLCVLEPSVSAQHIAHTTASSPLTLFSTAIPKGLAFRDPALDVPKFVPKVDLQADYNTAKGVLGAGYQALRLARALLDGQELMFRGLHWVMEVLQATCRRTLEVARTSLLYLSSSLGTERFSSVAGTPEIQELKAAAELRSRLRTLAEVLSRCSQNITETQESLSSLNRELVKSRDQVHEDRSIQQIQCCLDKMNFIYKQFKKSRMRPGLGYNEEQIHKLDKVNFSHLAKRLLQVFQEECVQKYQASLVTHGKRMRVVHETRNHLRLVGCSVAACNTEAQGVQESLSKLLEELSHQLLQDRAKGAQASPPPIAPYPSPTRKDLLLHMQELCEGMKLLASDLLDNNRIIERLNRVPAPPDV
Conditions: at 0.1 µM.

The target in experiment [11] is T4, Inhibitor of nuclear factor kappa-B kinase subunit epsilon (Homo sapiens). Particulars: at 1 µM.
Experiment [12] addresses T5, Serine/threonine-protein kinase Nek1 (Homo sapiens) (UniProt Q96PY6).
T5 sequence (whole entry): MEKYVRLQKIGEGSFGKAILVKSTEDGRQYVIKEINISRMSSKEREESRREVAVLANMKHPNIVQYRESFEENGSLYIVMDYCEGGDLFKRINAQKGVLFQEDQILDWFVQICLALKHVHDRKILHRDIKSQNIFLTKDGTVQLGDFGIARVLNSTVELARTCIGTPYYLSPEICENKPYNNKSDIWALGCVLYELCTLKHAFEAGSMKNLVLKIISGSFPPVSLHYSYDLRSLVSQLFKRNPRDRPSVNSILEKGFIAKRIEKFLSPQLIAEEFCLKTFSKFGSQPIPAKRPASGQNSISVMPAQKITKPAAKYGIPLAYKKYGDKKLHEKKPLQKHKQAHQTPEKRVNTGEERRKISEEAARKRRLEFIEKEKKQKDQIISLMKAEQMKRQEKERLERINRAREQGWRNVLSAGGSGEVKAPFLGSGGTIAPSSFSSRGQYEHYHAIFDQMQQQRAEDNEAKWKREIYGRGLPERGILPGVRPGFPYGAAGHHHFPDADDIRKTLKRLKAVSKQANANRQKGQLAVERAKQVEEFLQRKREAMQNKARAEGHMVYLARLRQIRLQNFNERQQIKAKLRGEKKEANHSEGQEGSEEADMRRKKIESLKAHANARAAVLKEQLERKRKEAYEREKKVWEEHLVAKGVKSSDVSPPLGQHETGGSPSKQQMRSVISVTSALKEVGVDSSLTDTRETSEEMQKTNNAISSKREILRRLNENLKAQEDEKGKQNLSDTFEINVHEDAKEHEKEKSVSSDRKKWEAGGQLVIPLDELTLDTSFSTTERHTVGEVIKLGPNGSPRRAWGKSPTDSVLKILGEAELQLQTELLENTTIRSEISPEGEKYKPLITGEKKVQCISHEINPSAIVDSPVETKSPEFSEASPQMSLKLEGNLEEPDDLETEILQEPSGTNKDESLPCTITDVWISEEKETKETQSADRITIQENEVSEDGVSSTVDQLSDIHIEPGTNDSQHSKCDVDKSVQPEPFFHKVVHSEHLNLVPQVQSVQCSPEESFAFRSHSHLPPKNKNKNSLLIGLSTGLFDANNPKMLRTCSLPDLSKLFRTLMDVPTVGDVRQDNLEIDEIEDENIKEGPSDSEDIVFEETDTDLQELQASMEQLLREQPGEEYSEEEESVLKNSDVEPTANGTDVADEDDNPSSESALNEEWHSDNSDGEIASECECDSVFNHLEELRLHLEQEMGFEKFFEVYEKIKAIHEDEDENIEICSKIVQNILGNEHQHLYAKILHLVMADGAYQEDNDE
Particulars: at 0.1 µM.

Experiment [13] deals with T5, Serine/threonine-protein kinase Nek1 (Homo sapiens). Conditions: at 1 µM.
For experiment [14], the target named is T6, Serine/threonine-protein kinase Nek2 (Homo sapiens) (UniProt P51955).
T6 sequence (whole entry): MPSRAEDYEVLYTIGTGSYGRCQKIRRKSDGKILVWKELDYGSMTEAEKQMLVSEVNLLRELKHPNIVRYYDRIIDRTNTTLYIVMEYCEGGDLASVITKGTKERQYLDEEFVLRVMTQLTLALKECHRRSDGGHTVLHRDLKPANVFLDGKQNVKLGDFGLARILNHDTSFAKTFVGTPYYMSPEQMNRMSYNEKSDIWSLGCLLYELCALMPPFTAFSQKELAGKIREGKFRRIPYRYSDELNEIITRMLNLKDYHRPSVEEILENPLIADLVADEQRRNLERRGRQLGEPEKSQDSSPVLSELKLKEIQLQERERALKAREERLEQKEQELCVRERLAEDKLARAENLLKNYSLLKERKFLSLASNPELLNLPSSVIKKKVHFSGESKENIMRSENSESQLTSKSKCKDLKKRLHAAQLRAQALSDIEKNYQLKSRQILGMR
Particulars: at 0.1 µM.

In experiment [15] the target is T6, Serine/threonine-protein kinase Nek2 (Homo sapiens). Conditions: at 1 µM.
In experiment [16] the target is Serine/threonine-protein kinase Nek6 (Homo sapiens) (UniProt Q9HC98). Conditions: at 0.1 µM.
For experiment [17] the target is unchanged. Particulars: at 1 µM.
For experiment [18], the target named is Serine/threonine-protein kinase Nek7 (Homo sapiens) (UniProt Q8TDX7). Particulars: at 0.1 µM.
Experiment [19] has the same target. Conditions: at 1 µM.
Experiment [20] addresses T7, Serine/threonine-protein kinase Nek9 (Homo sapiens) (UniProt Q8TD19).
T7 sequence (whole entry): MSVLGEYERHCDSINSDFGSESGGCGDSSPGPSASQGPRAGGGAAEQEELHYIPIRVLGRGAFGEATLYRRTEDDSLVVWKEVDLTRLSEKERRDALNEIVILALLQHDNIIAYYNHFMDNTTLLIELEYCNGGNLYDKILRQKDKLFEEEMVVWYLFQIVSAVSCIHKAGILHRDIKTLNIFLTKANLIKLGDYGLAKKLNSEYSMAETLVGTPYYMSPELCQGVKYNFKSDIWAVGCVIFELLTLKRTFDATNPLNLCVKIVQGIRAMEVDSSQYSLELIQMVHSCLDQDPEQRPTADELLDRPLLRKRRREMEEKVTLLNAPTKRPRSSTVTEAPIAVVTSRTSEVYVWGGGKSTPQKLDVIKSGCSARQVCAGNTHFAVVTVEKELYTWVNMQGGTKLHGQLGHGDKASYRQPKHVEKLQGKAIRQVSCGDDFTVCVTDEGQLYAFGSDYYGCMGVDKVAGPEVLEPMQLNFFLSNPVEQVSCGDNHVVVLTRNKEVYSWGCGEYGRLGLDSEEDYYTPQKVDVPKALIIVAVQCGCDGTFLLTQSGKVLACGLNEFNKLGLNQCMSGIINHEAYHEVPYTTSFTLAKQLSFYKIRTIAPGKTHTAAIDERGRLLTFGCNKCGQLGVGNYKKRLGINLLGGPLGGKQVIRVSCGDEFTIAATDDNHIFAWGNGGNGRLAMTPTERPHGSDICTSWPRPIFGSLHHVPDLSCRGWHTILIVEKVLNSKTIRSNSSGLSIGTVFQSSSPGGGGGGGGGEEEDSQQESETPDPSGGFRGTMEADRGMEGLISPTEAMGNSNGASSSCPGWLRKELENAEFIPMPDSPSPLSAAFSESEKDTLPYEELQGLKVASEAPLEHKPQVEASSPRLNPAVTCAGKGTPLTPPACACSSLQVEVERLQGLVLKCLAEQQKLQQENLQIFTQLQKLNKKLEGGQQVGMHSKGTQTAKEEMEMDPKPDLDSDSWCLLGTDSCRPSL
Conditions: at 0.1 µM.

Serine/threonine-protein kinase Nek6 (Homo sapiens), sequence (Q9HC98 whole entry): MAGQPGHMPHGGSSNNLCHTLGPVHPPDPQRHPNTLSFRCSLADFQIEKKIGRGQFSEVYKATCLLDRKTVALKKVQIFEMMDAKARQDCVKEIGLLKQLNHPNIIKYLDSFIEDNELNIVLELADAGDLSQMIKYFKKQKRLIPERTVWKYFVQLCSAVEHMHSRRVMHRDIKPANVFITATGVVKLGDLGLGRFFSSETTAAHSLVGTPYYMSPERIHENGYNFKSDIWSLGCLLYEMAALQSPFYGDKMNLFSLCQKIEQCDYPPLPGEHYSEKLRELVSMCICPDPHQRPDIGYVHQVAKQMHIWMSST
Serine/threonine-protein kinase Nek7 (Homo sapiens), sequence (Q8TDX7 whole entry, looked up): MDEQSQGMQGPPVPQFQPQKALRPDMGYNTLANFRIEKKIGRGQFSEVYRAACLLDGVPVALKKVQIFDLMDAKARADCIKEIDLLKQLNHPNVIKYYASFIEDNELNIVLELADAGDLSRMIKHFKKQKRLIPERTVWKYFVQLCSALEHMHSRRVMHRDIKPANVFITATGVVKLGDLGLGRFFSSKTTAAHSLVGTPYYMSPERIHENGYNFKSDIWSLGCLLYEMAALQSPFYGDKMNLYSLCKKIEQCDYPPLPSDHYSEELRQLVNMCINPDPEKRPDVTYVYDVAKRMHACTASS
Casein kinase II subunit alpha (Homo sapiens), sequence (P68400 whole entry, looked up): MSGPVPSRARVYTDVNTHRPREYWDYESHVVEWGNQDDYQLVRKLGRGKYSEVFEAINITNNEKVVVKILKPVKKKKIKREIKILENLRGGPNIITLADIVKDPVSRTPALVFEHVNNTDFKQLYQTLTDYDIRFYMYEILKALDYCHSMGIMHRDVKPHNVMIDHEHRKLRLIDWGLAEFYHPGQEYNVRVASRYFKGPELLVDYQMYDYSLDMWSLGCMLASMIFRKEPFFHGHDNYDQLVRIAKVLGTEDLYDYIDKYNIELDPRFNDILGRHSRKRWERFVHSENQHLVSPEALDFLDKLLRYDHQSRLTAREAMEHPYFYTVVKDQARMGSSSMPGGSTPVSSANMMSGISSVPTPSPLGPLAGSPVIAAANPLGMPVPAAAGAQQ
Sphingosine kinase 1 (Homo sapiens), sequence (Q9NYA1 whole entry): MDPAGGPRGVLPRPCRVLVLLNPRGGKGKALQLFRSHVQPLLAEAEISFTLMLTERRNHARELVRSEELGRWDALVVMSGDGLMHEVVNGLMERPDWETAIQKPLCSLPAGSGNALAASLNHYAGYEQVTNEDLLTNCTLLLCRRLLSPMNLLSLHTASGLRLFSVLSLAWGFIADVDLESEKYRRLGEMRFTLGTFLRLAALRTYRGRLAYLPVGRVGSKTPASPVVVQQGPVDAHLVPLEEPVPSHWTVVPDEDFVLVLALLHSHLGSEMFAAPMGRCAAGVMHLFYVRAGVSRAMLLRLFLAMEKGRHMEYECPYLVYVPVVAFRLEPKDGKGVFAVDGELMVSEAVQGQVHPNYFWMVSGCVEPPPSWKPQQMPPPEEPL

In the case of `CC(C)COC(=O)c1ccc2c(c1)/C(=C/Nc1ccc(S(N)(=O)=O)cc1)C(=O)N2`, the inhibition (commonly the relative decrease from the control value, in per cent) in experiment [1] was 1.92%; in [2], -0.06%; in experiment [3], -0.44%; in experiment [4], 7.86%; in experiment [5], 47.2%; in [6], -1.06%. For the same compound, the inhibition in experiment [7] was 3.25%; in experiment [8], -0.4%; in [9] it was 6.93%; in experiment [10], 46.2%; in experiment [11], 93.4%; in [12] it was -1.61%. Also, the inhibition is 2.33% in experiment [13]; -0.98% in experiment [14]; 0.66% in experiment [15]; -0.45% in experiment [16]; 9.49% in experiment [17]; 0.03% in experiment [18]. Further, the inhibition was 0.46% in experiment [19] and -3.08% in [20].
